# Screening results (PubChem)
# Only some compounds are listed: those with a hit (about 19% of all), similar ones and a draw of the others.
# Pf growth 48h: P. falciparum growth inhibition at 48 hours (one generation); hit rate 5.9% among 310,000; P. falciparum luciferase growth in erythrocytes, 48 h; AID 504832; Potency, µM (titrated, usually from 28.7 µM), usual class: inhibitors
#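 In quantitative HTS format, infected erythrocytes bearing luciferase-reporter parasites were treated for a single generation at 37 C. Luminescence after adding detection reagent served as the growth measure.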
# CHX counter: affects cycloheximide protein synthesis inhibition readout, counter-screen; cell reporter, cycloheximide protein synthesis inhibition counterscreen; max response, %; hit rate 12% among 300,000; in the data active = max response mostly above about 13%, no sharp cut-off; inactive = mostly below about 14%; also: read at 38.3 µM for the half of the compounds with a filed dose
# AMA1 RON2 block: AMA1-RON2 (P. falciparum) interaction inhibition; AlphaScreen AMA1-biotinylated RON2 peptide binding; Potency, µM (highest dose often 58.2 µM), actives largely listed as inhibitors; hit rate 0.2% among 360,000; also: nearly all actives have a fitted effect of over 45% in size
#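 AMA1 (3D7) with his tag at 25 nM final met compounds first, then biotinylated RON2 peptide at 25 nM; detection used donor plus acceptor beads, 10 µg/mL apiece, read by AlphaScreen after 30 min at room temperature.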
# Shiga toxin inh: blocks Shiga toxin action in Vero cells; inhibition, % at 38.7 µM; Vero cells, Shiga toxin protein synthesis inhibition reporter; hit rate 9.2% among 290,000; in the data active = inhibition mostly above about 28%, no sharp cut-off; inactive = mostly below about 43%
# Pf growth 96h: P. falciparum growth inhibition at 96 hour, primary screen for plastid delayed-death inhibitors. P. falciparum luciferase reporter growth, 96 h. Potency, µM (highest dose often 28.7 µM), actives largely listed as inhibitors. hit rate 6.9% among 320,000. AID 504834
#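 Luminescence readout: decreased luciferase signal marks inhibited growth of reporter-expressing P. falciparum in infected red cells (2% hematocrit, 0.05% parasitemia final), exposed to compound two generations (96 h, 37 C, 5% CO2).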
# SARS PLpro yeast: blocks SARS-CoV papain-like protease in a yeast assay | S. cerevisiae expressing SARS-CoV PLpro, growth rescue | Potency, µM (series often up to 32.9 µM), most hits filed as activators | hit rate 0.19% among 330,000 | AID 485353; calls by dose curve; also: nearly all actives have a fitted effect of over 55% in size
# Numbers stand for hits; n = inactive; u = inconclusive; x = not tested or not shown; [ ] = remark or other dose. Unless noted, calls follow the shape of the dose curve; as a rule, active = well fitted curve in the direction sought with a large enough effect; inconclusive = small, poorly fitted or top-dose-only effect, or another doubt; inactive = no such curve, though single readings can be large; an effect the other way counts as inactive or inconclusive.
SMILES,Pf growth 48h,CHX counter,AMA1 RON2 block,Shiga toxin inh,Pf growth 96h,SARS PLpro yeast
CCc1nccn1-c1cc(C(C)(C)C)nc2c(-c3ccc(Cl)cc3)cnn12,n,n,n,n,13.1µM,u
Cc1ccccc1N=Nc1c(N)n[nH]c1N,n,n,n,n,2.94µM,n
NC(=O)c1nnn(-c2cccc(C(F)(F)F)c2)c1-c1ccccc1,n,n,n,n,n,n
OC(CNCCN1CCNCC1)Cc1ccccc1 (stereo not given),x,x,n,x,x,x
COc1ccc(Br)cc1S(=O)(=O)Nc1ccc(Cl)cn1,u,n,n,n,n,n
CC(Oc1ccc(Cl)cc1Cl)C(=O)Nc1ccc(OCC(=O)O)cc1 (stereo not given),n,n,n,n,n,n
CCC1=C[C@@H]2CN(C1)Cc1c([nH]c3ccccc13)[C@@](C(=O)OC)(c1cc3c(cc1OC)N(C)[C@@H]1[C@@](O)(C(=O)OC)[C@H](OC(C)=O)[C@]4(CC)C=CCN5CC[C@]31[C@@H]54)C2,0.48µM,x,x,x,0.85µM,x
CCC(c1nnnn1CCOC)N(Cc1ccc(C)cc1)Cc1cc2cc(OC)ccc2[nH]c1=O (stereo not given),10µM,n,n,n,n,n
O=C(NC(C1CC1)C1CC1)C1CCC(=O)N(CCCN2CCCC2=O)C1 (stereo not given),n,16.9,n,n,n,n
O=C(CNS(=O)(=O)c1c(Cl)cccc1Cl)OCC(=O)c1ccc[nH]1,n,n,n,n,n,n
CCCCCCCCCCCCC/C=C/[C@@H](O)[C@@H](N)COP(=O)(O)O,x,n,x,n,x,x
CSc1nc2ccccc2n1Cc1c(Cl)cccc1Cl,x,n,n,n,12µM,n
COc1ccc(/C=N\Nc2ccccc2[N+](=O)[O-])c(C(=O)O)c1OC,n,50.0,u,88.5,n,n
CCOC(=O)c1nn(-c2ccccc2)c2nnc(Cc3ccc(C)cc3)c(=O)n12,n,n,n,n,n,n
COc1ccc(CCNc2nc(-c3ccc(O)cc3)cs2)cc1OC,u,n,n,n,10.4µM,n
O=C(NCc1ccc(F)cc1)N1[C@H]2CC[C@@H]1C=C(c1ccc(F)cc1OCc1ccccc1)C2,x,x,n,x,x,x
CC1CCN(C(=O)COC(=O)c2ccccc2NCCO)CC1,x,x,n,x,x,x
COc1ccc(S(=O)(=O)N(C)CC(=O)N2CCN(c3ccc(F)cc3)CC2)cc1OC,n,n,n,n,x,n
O=C(NCCc1ccccc1)c1n[nH]c(=O)c2ccccc12,n,26.6,n,n,n,n
COc1ccc(Br)cc1C(C[N+](=O)[O-])c1c(N)n(C)c(=O)n(C)c1=O (stereo not given),3.7µM,n,n,n,u,n
CCc1ccc(NC(=O)N(Cc2ccco2)C(C)c2cccs2)cc1 (stereo not given),u,21,n,52,n,n
CC(=O)Nc1ccc(NC(=O)C(C)Oc2ccccc2F)cc1 (stereo not given),n,n,n,n,n,n
O=C1NC(=O)N(Cc2ccco2)C(=O)/C1=C/C=C/c1ccco1,n,n,u,n,u,n
O=C(C1=C(O)C(=O)N(CCN2CCOCC2)C1c1ccc(F)cc1)c1cccs1 (stereo not given),n,n,n,n,n,n
Cc1cc(N)c(-n2cc3c(=O)n(C)c(=O)n(C)c3c2)cc1C,u,39.9,n,n,x,n
SMILES,Pf growth 48h,CHX counter,AMA1 RON2 block,Shiga toxin inh,Pf growth 96h,SARS PLpro yeast
Cc1cc(C(=O)N/N=C/c2ccc(O)c(O)c2O)c(C)n1-c1ccccc1,11.7µM,54.0,n,73.4,n,n
Cc1cccc2sc(NNC(=O)C3COc4ccccc4O3)nc12 (stereo not given),n,n,n,n,n,n
O=C(c1csc2c1CCCC2)n1cccn1,x,x,n,x,x,x
CCCCOc1ccc(C(=O)N2CCNC(=O)C2)cc1,n,n,n,n,n,n
Clc1ccc(C2=Nc3cc(Cl)ccc3OC2)cc1,n,27.1,n,59.5,n,n
CC(=O)Nc1ccc(N(C(=O)c2ccco2)C(C(=O)NC2CCCCC2)c2ccccc2)cc1 (stereo not given),u,12,n,35,n,n
Cc1nnc(Sc2cc(C(=O)NCCCN(C)Cc3ccccc3)c3ccccc3n2)s1,u,n,n,n,2.1µM,n
CCN(CC)CCCNc1nc(-n2nc(C)cc2C)nc2sc3c(c12)CC(C)(C)OC3,u,13,n,n,u,n
COc1ccc(-c2ccc(=O)n(CC(=O)NCc3ccco3)n2)cc1,n,n,n,n,n,n
Cc1ccccc1C(=O)NC(=S)Nc1ccc(N2CCOCC2)cc1,n,11,n,n,n,n
Cc1ccc(S(=O)(=O)N2CCOC23CCN(C(=O)C(=O)NCCC(C)C)CC3)cc1,n,x,n,x,n,n
CC1CC(NC(=O)c2c(O)nc3sccn3c2=O)CC(C)(C)C1 (stereo not given),13µM,x,n,x,u,n
CC(/C=N\NC(=O)CN1CCN(S(=O)(=O)c2ccc(C)cc2)CC1)=C\c1ccccc1,n,n,n,n,u,n
O=C(Nc1nc(N2C(=O)c3ccccc3C2=O)n(-c2ccccc2)n1)c1ccc(F)cc1,n,n,n,n,n,n
O=C(Nc1ccc2nc(-c3ccco3)[nH]c2c1)c1ccco1,x,33,n,45,x,n
CCC(C)Nc1cc(C)c(C#N)c2nc3ccccc3n12 (stereo not given),n[0.00184 µM],n,n,n,n,n
COCC(C)n1c(C)cc(C(=O)COC(=O)CNC(=O)c2ccccc2)c1C (stereo not given),n,53,n,86,n,n
CC1CCCN(C2(O)C(=O)Nc3ccc([N+](=O)[O-])cc32)C1 (stereo not given),n,n,n,n,n,n
COc1ccc(C(CNC(=O)c2cccc(S(=O)(=O)NCc3ccccc3)c2)N2CCOCC2)cc1 (stereo not given),u,x,n,x,u,n
O=C(Nc1ccccc1N1CCCC1)c1cc(S(=O)(=O)N2CCOCC2)ccc1Cl,n,x,n,x,u,n
CCOc1cc(C(=O)Nc2cccc3ncccc23)cc(OCC)c1OCC,x,n,n,n,15µM,n
CC(C)c1ccc(NC(=O)CSc2n[nH]c(=O)n2-c2ccc3c(c2)OCCO3)cc1,u,n,n,n,n,n
COc1ccc(/C=N/Nc2nncc3ccccc23)cc1,n,25,n,n,n,n
Cc1cnc(NC(=O)c2cccc(S(=O)(=O)N3CC(C)OC(C)C3)c2)s1 (stereo not given),u,n,n,n,13µM,n
O=C(/C=C/c1ccccc1)NNC(=O)c1ccco1,n,n,n,n,n,n
COc1cccc(CN(C)C(=O)CSc2nc3ccccc3[nH]2)c1OC,n,26,n,46,n,n
CCOc1ccc(/C=N/NC(=O)c2cc3c(OC)cccc3[nH]2)cc1,u,n,n,n,u,n
CC(CC(=O)Nc1nncs1)c1ccccc1 (stereo not given),n,n,n,n,n,n
Nc1ccc(-c2nc3c(Cl)c(N)ccc3[nH]2)cc1,n,n,n,78,u,n
